Screens deposited in PubChem by National Center for Advancing Translational Sciences (NCATS).
HTT cytoprotect – Huntington cell model cytoprotection by ATP luminescence. PC12 HTT-Q103 induced, cytoprotection, ATP luminescence, 40 h. AID 1471. 0.14% of 230,000 active. Potency, µM (top dose mostly 56.4 µM), for inactives: cytoprotection (ATP increase), actives largely listed as activators; also: potency is read from the fitted curve at half-maximal effect; % of control where 0% means no effect; nearly all actives have a fitted effect of over 45% in size
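Compounds added alongside 100 nM tebufenozide, which induces toxic Q103 huntingtin exon 1-GFP in stable PC12 cells; surviving cells quantified by luminescent ATP measurement. Medium: phenol red-free DMEM, 5% equine and 5% calf serum.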
CBFb RUNX1 block – CBF-beta/RUNX1 interaction disruption. AlphaScreen CBFb-His/RUNX1-biotin binding, biochemical. Potency, µM (doses to about 59.8 µM), for the others: top-dose activity, negative = inhibition, most hits filed as inhibitors. 230,000 tested, under 10 active. AID 1477; also: % of control where 0% means no effect
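Bead-based AlphaScreen assay; binding partners His-tagged CBF-beta and biotinylated RUNX1 at 30 nM each. Compound exposure 15 min after a 20-min protein preincubation; bead step 90 min; all steps at room temperature.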
ALDH1A1 inh – inhibitors of human aldehyde dehydrogenase 1A1; Purified ALDH1A1, NADH fluorescence, propionaldehyde substrate; Potency, µM (titrated, usually from 75.3 µM), for inactives: at the top dose activity, negative = inhibition, most hits filed as inhibitors; 7.3% of 220,000 active; active = well fitted inhibition curve with a large enough effect, not every such curve was filed as active; inconclusive = small, poorly fitted or top-dose-only effect, or another doubt; inactive = no such curve, though single readings can be large or run the other way;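 also: potency is read from the fitted curve at half-maximal effect; plate controls were no enzyme wells and a reference inhibitor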
Target sequence (P00352 whole entry, looked up): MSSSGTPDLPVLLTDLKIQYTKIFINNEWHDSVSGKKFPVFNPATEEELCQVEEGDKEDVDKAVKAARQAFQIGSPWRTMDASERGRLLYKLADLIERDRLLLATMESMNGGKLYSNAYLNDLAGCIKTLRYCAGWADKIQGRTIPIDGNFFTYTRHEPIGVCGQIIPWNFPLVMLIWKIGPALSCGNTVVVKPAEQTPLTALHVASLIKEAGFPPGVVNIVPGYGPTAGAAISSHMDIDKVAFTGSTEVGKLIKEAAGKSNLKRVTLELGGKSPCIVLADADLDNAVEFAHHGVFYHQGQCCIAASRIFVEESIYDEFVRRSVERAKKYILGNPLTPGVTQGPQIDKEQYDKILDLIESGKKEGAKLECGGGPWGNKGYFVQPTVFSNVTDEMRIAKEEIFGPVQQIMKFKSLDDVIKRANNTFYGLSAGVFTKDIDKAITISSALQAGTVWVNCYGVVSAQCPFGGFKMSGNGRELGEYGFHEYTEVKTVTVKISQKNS
HPGD inh – blocks human HPGD enzyme activity; P15428; purified HPGD, NADH fluorescence kinetic, PGE2 substrate; Potency, µM, without a hit: top-dose activity change, negative = inhibition, usual class: inhibitors; 4.3% of 150,000 active; AID 894; active = well fitted inhibition curve with a large enough effect, not every such curve was filed as active; inconclusive = small, poorly fitted or top-dose-only effect, or another doubt; inactive = no such curve, though single readings can be large or run the other way; also: potency is read from the fitted curve at half-maximal effect; % is scaled to controls: 0 for no effect and ±100 for the full control effect
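NADH formation kinetics: reaction with 30 uM PGE2 and 1 mM NAD+ (final), 20 nM enzyme, Tris-HCl pH 8 with Tween 20, after 15 min compound preincubation at room temperature. Fluorescence change, last versus first of five reads.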
KDM4E inh – inhibitors of human JMJD2E histone demethylase; B2RXH2; JMJD2E catalytic domain, FDH-coupled NADH fluorescence (FDH is formaldehyde dehydrogenase); Potency, µM (top dose mostly 57.1 µM), for the others: at the highest dose activity change, negative = inhibition, usual class: inhibitors; 1.6% of 230,000 active; AID 2147; active = well fitted inhibition curve with a large enough effect, not every such curve was filed as active; inconclusive = small, poorly fitted or top-dose-only effect, or another doubt; inactive = no such curve, though single readings can be large or run the other way;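 also: potency is read from the fitted curve at half-maximal effect; 0% = wells with enzyme and -100% = buffer wells without enzyme; nearly all actives have a fitted effect of over 50% in size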
Target sequence (B2RXH2 1-337 limits assumed): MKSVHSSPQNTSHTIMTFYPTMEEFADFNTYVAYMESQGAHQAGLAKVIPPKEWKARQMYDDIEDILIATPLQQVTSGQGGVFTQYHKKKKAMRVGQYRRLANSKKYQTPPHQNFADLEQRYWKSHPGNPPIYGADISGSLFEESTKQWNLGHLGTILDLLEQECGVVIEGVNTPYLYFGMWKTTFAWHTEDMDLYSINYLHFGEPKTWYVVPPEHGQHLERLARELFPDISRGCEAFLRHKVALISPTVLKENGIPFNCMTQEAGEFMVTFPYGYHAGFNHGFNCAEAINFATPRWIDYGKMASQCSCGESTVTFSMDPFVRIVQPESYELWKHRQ
HTT aggregate – reduces HttQ103-GFP aggregates in PC12 cells; Potency, µM (series often up to 46.1 µM), inactives show at the highest dose activity change, negative = inhibition, usual class: inhibitors; AID 1688; 1.1% of 220,000 active; PC12 HttQ103-GFP aggregates, Acumen cytometry, 40 h; also: potency is read from the fitted curve at half-maximal effect; % is scaled to controls: 0 for no effect and ±100 for the full control effect; nearly all actives have a fitted effect of over 60% in size
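Huntingtin Q103 exon 1–GFP aggregates in induced PC12 cells (100 nM tebufenozide) were quantified by cytometry from lysates, with compounds dosed in titration.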
* hit, by the source's call; ? = inconclusive; · = no result shown; [ ] = dose if it differs, or a comment. Shown are actives, neighbours in structure and some others; about 9.8% of the full set was active somewhere. Unless noted, calls follow the shape of the dose curve; as a rule, active = well fitted curve in the direction sought with a large enough effect; inconclusive = small, poorly fitted or top-dose-only effect, or another doubt; inactive = no such curve, though single readings can be large; an effect the other way counts as inactive or inconclusive.

SMILES	HTT cytoprotect	CBFb RUNX1 block	ALDH1A1 inh	HPGD inh	KDM4E inh	HTT aggregate
COc1ccc(-c2nc(-c3ccccc3)c(NC(C)(C)C)o2)cc1	?	-11.9%	0.5%	-4.6%	3.6%	·
Cc1cc(NC(=O)CN2CCN(Cc3ccccc3)CC2)nc2c1c(=O)oc1ccccc12	4.3%	-2.3%	3.55µM*	·	-23.1%	5.5%[9.22 µM]
O=c1c2c3c(sc2ncn1/N=C/c1ccccc1)CCCC3	-10.7%[10 µM]	7.7%	11.2µM*	0.1%	4.9%	-15.0%
Cc1ccc(C2=NC(=O)/C(=C/c3cc(O)c(O)c(Br)c3)S2)cc1	0.4%	·	10µM*	·	12.6µM*	?
CCCCOc1ncnc2c1[nH]c1ccccc12	-115.2%	12.7%	?	?	?	3.98µM*
O=C(Nc1ccc2c(c1)OCCO2)C1CCN(C(=O)c2ccccc2)CC1	-14.2%	-4.5%	14.1µM*	-3.8%	5.0%	1.0%
COc1ccc(Cc2nnc(NC(=O)c3c(-c4ccccc4)noc3C)s2)cc1OC	1.3%	-5.0%	31.6µM*	-26.1%	1.0%	24.1%
CCOc1ccc2ccccc2c1CNc1nnnn1C	-47.3%	6.8%	-0.1%	·	-15.6%	7.0%[9.22 µM]
COc1ccc(CN(CCC#N)C(=S)NC(=O)c2ccccc2)cc1	17.2%	1.3%	25.1µM*	-12.6%	4.5%	-3.9%
CCN1C(=O)C(O)(CC(=O)c2c(C)coc2C)c2ccccc21 (stereo not drawn)	-19.1%[10 µM]	14.3%	?	·	2.4%	-22.7%[9.22 µM]
CCN(CC(=O)Nc1ccc(C(C)=O)cc1)CC(=O)Nc1ccccc1C(F)(F)F	?	4.8%	10µM*	·	-7.3%	6.1%
CN(CCc1ccccn1)C(=O)CC1C(=O)NCCN1Cc1ccccc1C(F)(F)F (stereo not drawn)	-0.4%[10 µM]	9.9%	?	·	?	0.8%[9.22 µM]
O=C(COC(=O)/C=C/c1ccc(Br)o1)Nc1ccccc1F	-31.0%	-15.9%	14.1µM*	·	-4.3%	13.1%
Cc1ccc(-c2n[nH]c(=S)n2/N=C/c2cccn2C)cc1	-12.2%	-13.5%	-16.2%	8.91µM*	-1.7%	1.9%
COc1ccc(OC)c(NC(=O)c2ccno2)c1	-33.5%	9.3%	-1.9%	·	-1.6%	-15.5%
c1ccc(CN2CCN(C(c3ccccc3)c3nnnn3Cc3ccccc3)CC2)cc1 (stereo not drawn)	9.5%[1.9 µM]	3.7%	-12.8%	-9.0%	-3.3%	-13.4%
CCCCNC(=S)NC(=O)c1ccc(Cl)cc1Cl	-36.7%	13.8%	25.1µM*	-16.7%	2.3%	-7.3%
CCC(=O)Nc1ccc(N2CCCCC2)c(C(=O)Nc2ccccc2C)c1	11.5%	1.0%	?	0.7%	-28.9%	29.2%
O=C(c1cccc(-c2nnc(-c3ccccc3)o2)c1)N1CCCCCC1	-7.9%	-2.5%	?	8.91µM*	2.9%	2.5%
Cc1ccc(C(=O)O/N=C2\CCSc3ccc(C)cc32)cc1	8.9%[10 µM]	8.3%	10.8%	-12.7%	-0.8%	-8.3%
Cn1c(COc2ccc(Br)cc2)nnc1SC1CCc2ccccc2C1=O (stereo not drawn)	-6.2%[1.9 µM]	4.6%	22.4µM*	-12.3%	?	-26.4%
CN(C)Cc1ccccc1-c1cc(-n2ccnc2)ncn1	15.1%	·	?	-6.2%	?	·
CCN1CCc2c(sc(NC(=S)NC(=O)c3ccco3)c2C(N)=O)C1	9.2%[10 µM]	-1.7%	7.94µM*	·	?	-0.9%[9.22 µM]
O=C(CN1C(=O)S/C(=C/C=C/c2ccccc2)C1=O)Nc1ccc(C(=O)O)cc1	-27.8%	-3.9%	-6.7%	·	?	14.9%
COC(=O)C1CCN(C(c2cc(OC)c(OC)c(OC)c2)c2sc3nc(C)nn3c2O)CC1 (stereo not drawn)	-8.1%	7.0%	-6.1%	-4.1%	6.2%	19.3%
SMILES	HTT cytoprotect	CBFb RUNX1 block	ALDH1A1 inh	HPGD inh	KDM4E inh	HTT aggregate
CC(=O)Oc1cccc(N2C(=O)C3C(C2=O)C2C=CC3C23CC3)c1 (stereo not drawn)	0.4%	2.4%	20µM*	-13.5%	5.6%	26.0%
CCN(CC)S(=O)(=O)c1cccc(NC(=O)c2cc(-c3cccs3)nn2-c2ccccc2)c1	18.6%[10 µM]	-3.1%	-7.5%	-19.5%	?	-13.6%
Cc1ccc(C(=O)N2CCN(C)CC2)cc1S(=O)(=O)N1CCCCC1	4.4%	-4.1%	?	-20.9%	-46.4%	9.8%
CCN(CC)S(=O)(=O)c1cccc(C(=O)N/N=C/c2ccccc2OCC(=O)O)c1	-2.7%[10 µM]	6.1%	-10.4%	·	-4.6%	4.1%
Cc1ccc(CS(=O)(=O)CCC(=O)O)cc1	-20.0%	15.4%	8.9%	·	3.9%	24.0%
CCOC(=O)c1ccc(NC(=O)CN2CCc3ccccc3C2)cc1	-15.0%	-8.0%	14.1µM*	-26.4%	?	1.3%
COc1ccc(C2(CNS(=O)(=O)c3ccc(C)cc3)CCOCC2)cc1	-5.6%[10 µM]	12.5%	·	·	1.6%	27.1%[9.22 µM]
Cn1nc(SCC(=O)O)sc1=S	-2.7%	1.0%	2.9%	14.1µM*	1.8%	4.5%
Nc1nc(Nc2ccccc2)nc(N2CCOCC2)c1[N+](=O)[O-]	19.0%[10 µM]	-15.7%	12.6µM*	-6.9%	-10.5%	-11.1%
CCOC(=O)CNc1nc(Cl)nc(NC(C)(C)C)n1	-6.8%	8.7%	2.8%	·	2.3%	2.6%
Cc1cccc(C)c1OCc1n[nH]c(=S)o1	17.6%[1.9 µM]	10.9%	8.91µM*	-2.8%	1.3%	-7.2%
COC(=O)N/N=C/c1cn(Cc2ccc(F)cc2)c2ccccc12	-9.6%[10 µM]	2.5%	·	·	-2.8%	-1.4%[9.22 µM]
O=C(NC1CCS(=O)(=O)C1)/C(=C\c1ccco1)NC(=O)c1ccccc1 (stereo not drawn)	-4.5%[10 µM]	5.9%	·	·	-0.3%	-11.8%[9.22 µM]
CC(C)(C)c1ccc(S(=O)(=O)CC(O)CSc2nc3c(cc2C#N)CCCC3)cc1 (stereo not drawn)	-11.7%	0.3%	2µM*	?	-1.1%	11.3%
CCOc1ccccc1CNc1ccc(O)cc1	-5.8%[1.9 µM]	?	?	·	-13.8%	-6.8%[9.22 µM]
CCN1CCN(c2c(C(=O)c3ccc(OC)cc3)cnc3ccccc23)CC1	16.9%	-7.9%	2.82µM*	·	?	28.1%
O=c1c(/C=C(\O)c2ccc(F)cc2)nc2ccccc2n1-c1ccccc1	9.0%	-6.3%	?	-6.5%	28.2µM*	-10.2%
CCc1nnc(NC(=O)C2=CCN(S(=O)(=O)c3ccccc3)CC2)s1	20.5%[10 µM]	4.8%	·	·	12.0%	14.6%[9.22 µM]
Cn1c(=O)c2c(ncn2CCC(=O)N/N=C/c2ccncc2)n(C)c1=O	17.2%[10 µM]	4.4%	·	·	9.1%	-3.5%[9.22 µM]
CN(C)C(=O)c1cc(C(=O)c2ccccc2Cl)c[nH]1	16.3%[10 µM]	7.5%	7.94µM*	·	-6.1%	10.1%
CC(C)(C)OC(=O)NCCCC1=CC2=CC(=O)C(C)(O)C(=O)C2=CO1 (stereo not drawn)	3.0%	9.1%	8.3%	-13.3%	?	·
